# Assay results reported in the supplement of paper PMC10037445.
# In all, about 2,900 compounds were measured (“IRF Lucia reporter activity, fold change vs agonist alone”: median about 0.9, highest 2% from about 2.8 on). The full list was thinned out, with the highest values kept by preference.
# Tests used:
# RAW-Dual [1] = test: IRF Lucia reporter activity, fold change vs agonist alone; cytotoxicity flag (confluency mask): not cytotoxic; higher = enhanced IRF activity
# Summary of the method: (§1)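 Library stock was pin-tooled at 50 nL into 384-well plates of RAW-Dual macrophages (50,000 cells/well, DMEM), followed 1 h later by a PRR agonist, and the cells were kept at 37 °C, 5% CO2. Supernatant collected after 20 hours was read for IRF by QuantiLuc luminescence and for NF-κB by QuantiBlue absorbance at 620 nm. Reporter activity is fold change over agonist-alone wells, and a well counted as cytotoxic when its IncuCyte confluency was below 70% of agonist controls in both mask sets.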
# RAW-Dual [2] = test: IRF Lucia reporter activity, fold change vs agonist alone; higher = enhanced IRF activity; conditions: library stock concentration (final ~1000-fold dilution): 10 mM, agonist: MPLA (TLR4) […]
# Summary of the method: as §1
# RAW-Dual [3] = test: IRF Lucia reporter activity, fold change vs agonist alone; cytotoxicity flag (confluency mask): cytotoxic (confluency <70% of control); higher = enhanced IRF activity
# Summary of the method: as §1
# [4] = agonist: 3'3'-cGAMP (STING) 10 ug/mL
# [5] = cytotoxicity flag (confluency mask): not cytotoxic
smiles,measurement,setting,value
CCOC(=O)c1ccc(N)cc1.Cl (library stock concentration (final ~1000-fold dilution): 10 mM),IRF Lucia reporter activity,RAW-Dual [1]; [4],0.942
same,IRF Lucia reporter activity,RAW-Dual [1]; agonist: LPS (TLR4) 0.1 ug/mL,1.15
CCOC(=O)c1ccc(NC2CCCCC2)c(N)c1 (library stock concentration (final ~1000-fold dilution): 10 mM),IRF Lucia reporter activity,RAW-Dual [1]; [4],1.04
same,IRF Lucia reporter activity,RAW-Dual [1]; agonist: LPS (TLR4) 0.1 ug/mL,4.71
CCn1cc(C(=O)O)c(=O)c2c(N)c(F)c(NC3CCCCC3)cc21 (library stock concentration (final ~1000-fold dilution): 10 mM),IRF Lucia reporter activity,RAW-Dual [1]; [4],0.545
same,IRF Lucia reporter activity,RAW-Dual [1]; agonist: LPS (TLR4) 0.1 ug/mL,0.223
CCOC(=O)c1ccc(N)cc1.Cl,IRF Lucia reporter activity,RAW-Dual [2]; [5],1.01
CCOC(=O)c1ccc(NC2CCCCC2)c(N)c1,IRF Lucia reporter activity,RAW-Dual [2]; [5],1.83
NC(=O)C1CCC2CN1C(=O)N2OS(=O)(=O)O (stereo not drawn) (library stock concentration (final ~1000-fold dilution): 10 mM),IRF Lucia reporter activity,RAW-Dual [1]; [4],1.1
same,IRF Lucia reporter activity,RAW-Dual [1]; agonist: LPS (TLR4) 0.1 ug/mL,1.21
NC(=O)C1CCC2CN1C(=O)N2OS(=O)(=O)O (stereo not drawn),IRF Lucia reporter activity,RAW-Dual [2]; [5],1.13
Oc1cc(CNC(=S)/C=C/c2cc(O)c(O)c(Br)c2)cc(O)c1O (library stock concentration (final ~1000-fold dilution): 10 mM),IRF Lucia reporter activity,RAW-Dual [1]; [4],0.312
same,IRF Lucia reporter activity,RAW-Dual [1]; agonist: LPS (TLR4) 0.1 ug/mL,4.35
O=C1CCC(N2Cc3c(OCc4ccc(CN5CCOCC5)cc4)cccc3C2=O)C(=O)N1 (stereo not drawn) (library stock concentration (final ~1000-fold dilution): 10 mM),IRF Lucia reporter activity,RAW-Dual [1]; [4],1.05
same,IRF Lucia reporter activity,RAW-Dual [1]; agonist: LPS (TLR4) 0.1 ug/mL,1.02
COc1cc(O)c(C(=O)Nc2nc(C(=O)NCCN(C(C)C)C(C)C)cs2)cc1OC.Cl.O.O.O,IRF Lucia reporter activity,RAW-Dual [2]; [5],1.03
COc1cc(O)c(C(=O)Nc2nc(C(=O)NCCN(C(C)C)C(C)C)cs2)cc1OC.Cl.O.O.O (library stock concentration (final ~1000-fold dilution): 10 mM),IRF Lucia reporter activity,RAW-Dual [1]; [4],0.967
same,IRF Lucia reporter activity,RAW-Dual [1]; agonist: LPS (TLR4) 0.1 ug/mL,0.665
COc1cc2nccc(Oc3ccc(NC(=O)Nc4ccc(F)cc4F)c(F)c3)c2cc1OC (library stock concentration (final ~1000-fold dilution): 10 mM),IRF Lucia reporter activity,RAW-Dual [3]; [4],1.02
same,IRF Lucia reporter activity,RAW-Dual [3]; agonist: LPS (TLR4) 0.1 ug/mL,0.826
CCCS(=O)(=O)Nc1ccc(F)c(C(=O)c2c[nH]c3ncc(-c4ccc(Cl)cc4)cc23)c1F,IRF Lucia reporter activity,RAW-Dual [2]; [5],0.473
CCCS(=O)(=O)Nc1ccc(F)c(C(=O)c2c[nH]c3ncc(-c4ccc(Cl)cc4)cc23)c1F (library stock concentration (final ~1000-fold dilution): 10 mM),IRF Lucia reporter activity,RAW-Dual [1]; [4],0.195
same,IRF Lucia reporter activity,RAW-Dual [1]; agonist: LPS (TLR4) 0.1 ug/mL,0.356
COc1cc2nccc(Oc3ccc(NC(=O)Nc4ccc(F)cc4F)c(F)c3)c2cc1OC,IRF Lucia reporter activity,RAW-Dual [2]; cytotoxicity flag (confluency mask): cytotoxic (confluency <70% of control),1.23
COc1ncc(-c2ccc3nccc(-c4ccnnc4)c3c2)cc1NS(=O)(=O)c1ccc(F)cc1F (library stock concentration (final ~1000-fold dilution): 10 mM),IRF Lucia reporter activity,RAW-Dual [1]; [4],1.09
same,IRF Lucia reporter activity,RAW-Dual [1]; agonist: LPS (TLR4) 0.1 ug/mL,3.52
COc1ncc(-c2ccc3nccc(-c4ccnnc4)c3c2)cc1NS(=O)(=O)c1ccc(F)cc1F,IRF Lucia reporter activity,RAW-Dual [2]; [5],1.11
Cc1nc(Nc2ncc(C(=O)Nc3c(C)cccc3Cl)s2)cc(N2CCN(CCO)CC2)n1.Cl,IRF Lucia reporter activity,RAW-Dual [2]; [5],0.77
